Out of some 1,900 compounds screened, about 15 (0.8%) were called active. Cut-off read from the data, not from the text of the source: active = luminescence above about 3900; inactive = the rest. Only a sample is shown.
Each molecule was assayed against D(1A) dopamine receptor (Homo sapiens) (UniProt P21728) (assay: intrinsic activation of D1 CRE reporter – cell-based, HEK293 D1, CRE-luciferase, secondary assay 1, mechanism study for D1 allosteric modulator project, confirmation (AID 646)). Details: no dopamine, at 10 µM, hits give high values.
Sequence of D(1A) dopamine receptor (Homo sapiens) (P21728 whole entry, looked up): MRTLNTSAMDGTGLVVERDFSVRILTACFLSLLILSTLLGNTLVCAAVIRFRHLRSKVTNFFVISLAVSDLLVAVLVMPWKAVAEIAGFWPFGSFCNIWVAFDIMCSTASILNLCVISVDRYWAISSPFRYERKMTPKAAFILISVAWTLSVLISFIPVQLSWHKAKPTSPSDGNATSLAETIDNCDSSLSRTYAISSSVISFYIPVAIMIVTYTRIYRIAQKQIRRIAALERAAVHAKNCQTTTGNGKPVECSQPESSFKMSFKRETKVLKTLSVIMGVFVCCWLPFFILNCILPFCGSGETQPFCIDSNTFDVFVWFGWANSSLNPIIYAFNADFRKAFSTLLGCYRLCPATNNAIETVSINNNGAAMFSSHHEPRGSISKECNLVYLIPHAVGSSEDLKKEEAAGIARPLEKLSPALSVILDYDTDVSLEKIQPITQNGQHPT

luminescence, inactive:
CCOc1cc(-c2noc(CCC(=O)N3CCOCC3)n2)ccc1OC 1180, COC(=O)[C@H](C(C)C)n1c(C)c(C(C)=O)c(C(C)=O)c1C 1540, N#Cc1nc(Cc2ccccc2)oc1NCCc1ccccc1 1730, Cc1cc(C)c2c(n1)nn1c(-n3ccnc3)cc(C)nc21 1660, CC1CCN(c2oc(-c3ccccc3F)nc2C#N)CC1 1620, Cc1ccc(C2CC(c3cccc(Br)c3)n3nc(N)nc3N2)cc1 (stereo not given) 1420, COc1cc(NC(=O)N2CCOCC2)cc(OC)c1 1580, COc1ccc(NC(=O)C2CCCN(S(=O)(=O)c3cccc4cccnc34)C2)cc1OC (stereo not given) 1590, CCCc1nc(-c2ccccc2O)n(-c2ccccc2)n1 1710, COc1ccc(-c2nn3c(-c4ccccc4)nnc3s2)cc1OC 1800, O=C(NCc1ccco1)c1cnn2c(C(F)(F)F)cc(-c3ccco3)nc12 1560, Cc1nn(-c2ccccc2)c2c1C(=O)NC(=O)C(C)(C)C2 1740, COc1ccc(-c2nnc(SCC(=O)NC3CCCCC3)o2)cc1OC 1800, c1coc(-c2nc3nc4ccccc4n3nc2-c2ccco2)c1 1610, CC1(C)Cc2ccccc2-c2nc(CN3CCOCC3)[nH]c(=O)c21 1890, CCCCSc1nc2c(c(=O)n1CC)SC(C)C2 (stereo not given) 1490, CCOC(=O)c1c(NC(=O)CSc2nnc(Cc3csc(N)n3)n2C)sc(C)c1C 1680, C#CCNc1nc(C(C)C)nc2c1nnn2Cc1ccccc1F 1600, C/C(=C\C(=O)c1ccccc1)Nc1cccc(O)c1 1340, O=S(=O)(c1cccs1)N1CCc2ccccc2C1 1530, COc1ccc(CCNC(=O)CCn2c(=O)oc3ccccc32)cc1OC 1540, COc1ccc(CCN(C)C(=O)C2CCCN(Cc3ccc(OC)c(OC)c3)C2)cc1OC (stereo not given) 1520, O=C(C1CCC1)N1CCc2cc(S(=O)(=O)NCc3cccnc3)ccc21 1680, CCOC(=O)c1c(NC(=O)CSc2nnc(CN3CCOCC3)n2C)sc2c1CCCC2 1870, CCSc1ncnc2c(C#N)c3n(c12)CCCCC3 1840, N#Cc1nc(N)nc(N(c2ccccc2)c2ccccc2)n1 1620, COc1ncnc2c1N=C1CC(C)(C)CC(N)=C1S2 1620, N#CCCN1CCN(S(=O)(=O)c2ccc(S(=O)(=O)NC3CCCCC3)cc2)CC1 1130, c1ccc(COc2nsnc2N2CCOCC2)cc1 1550, CCc1cc(=O)oc2cc(OCC(=O)N3CCCc4ccccc43)ccc12 1680, Cn1c(/C(C#N)=C2/CCCCCN2)nc2ccccc21 1800, COc1ccc(Nc2oc(-c3ccccc3Cl)nc2C#N)cc1 1750, CCOc1cc(C(=O)N2CCc3cc(OC)c(OC)cc3C2)ccc1OC(F)F 2710, CCOc1ccc(Nc2oc(Cc3ccccc3)nc2C#N)cc1 1910, CCOc1ccccc1C1CC(c2ccccc2)Nc2nc(N)nn21 (stereo not given) 1700, Cc1cc(C(F)(F)F)nn1-c1nc(-c2ccco2)cc(C(F)(F)F)n1 1710, c1ccc(-c2nnc3n2NC(c2ccc4c(c2)OCO4)S3)cc1 (stereo not given) 1610, CCOC(=O)c1cc2n(c1C)-c1ccccc1C2=O 1720, CCSc1nc(C)nc2c1oc1ccccc12 1590, CCCc1nc(N)nc2c1C(=O)CC(C)(C)C2 1560, CCOc1ccc(Cn2c(SCCCCC#N)nc3c2c(=O)n(C)c(=O)n3C)cc1OCC 1460, CC1CCN(c2nc3c(c(=O)[nH]c(=O)n3C)n2CCCc2ccccc2)CC1 1410, Cc1ccc(-c2nn(-c3ccccc3)cc2CN(Cc2ccccc2)C(=O)CCC(=O)O)o1 1420, CC(C)n1c(C(O)c2ccccc2)nc2ccccc21 (stereo not given) 1600, CCCn1c(=O)c2[nH]c(C3CCCC3)nc2n(CCC)c1=O 1560, Nc1ccc(S(=O)(=O)NC(=O)c2ccccc2)cc1 1560, O=c1cc(-c2ccccc2)nc(N2CCCCC2)[nH]1 1600, COC(=O)c1ccccc1NC(=O)C1CCN(S(=O)(=O)c2cc(OC)ccc2OC)CC1 1480, Cn1c(=O)c2cn(-c3cccc4ccccc34)cc2n(C)c1=O 1650, COc1ccc(-n2c(Cc3cccn3C)nnc2SCC(=O)Nc2cc(C)cc(C)c2)cc1 1500, COc1ccc(CCNC(=O)c2cc3sccc3n2C)cc1OC 1640, COc1ccc(-c2nnn(Cc3nc(N)nc(N4CCCCC4)n3)n2)cc1 1520, CN1CCN(CC(O)COCc2ccc3c(c2)OCO3)CC1 (stereo not given) 1670, COc1ncnc2sc3c(c12)CCCC3 1600, CC(C)C1C2=C(CC(C)(C)CC2=O)ON1c1ccccc1 (stereo not given) 1810, COC(=O)C(C)C1Sc2ccccc2NC1=O (stereo not given) 1730, N#Cc1c(N)sc2c1CCN(C(=O)OCc1ccccc1)C2 1760, CC(=O)OC(C)C[N+](C)(C)C (stereo not given) 1390, O=C(CSc1nnc2scc(-c3ccc(F)cc3)n12)NCc1ccco1 1730, COc1ccc(CCNc2ncnc3nc[nH]c23)cc1OC 1540, CCOc1ccc2[nH]c(=O)c(C(c3nnnn3CCOC)N3CCOCC3)cc2c1 (stereo not given) 1550, N#CCSc1nc2ccccc2c(=O)n1-c1ccccc1 1780, COC(=O)C1=C(C)NC2=C(C(=O)c3ccccc32)C1c1ccc(-c2ccc(C(=O)O)cc2)o1 (stereo not given) 1810, CCn1cc(C(=O)NCC2COc3ccccc3O2)c2cc(OC)c(OC)cc2c1=O (stereo not given) 1710, C/C(Cl)=C\Cn1c(Nc2cccc(C)c2)nc2c1c(=O)n(C)c(=O)n2C 1690
